This passage reports growth results from PubChem BioAssay (NCI).

About 83,000 compounds went through this panel and 20% of them were active in at least one assay; those are over-represented in the sample as a whole.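 The test compound was applied at a single concentration to cells in 96-well plates for 48 hours, and percent growth was recorded.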 Active and inactive are the calls of the source. The calls were made as follows: active = growth percent below 10; inactive = the rest.

The test system of the experiment is HL-60(TB) leukemia. The experiment can be described thus: NCI-60 one-dose screen, 48 h (100 = growth as untreated, 0 = no growth, -100 = all killed). The conditions noted are these: 10 µM unless noted.
As for `CCOC(=O)c1[nH]c2cc(Cl)ccc2c1[C@@H](C(=O)NC(C)(C)C)N(CC)C(=O)CCCCC#Cc1cccc2c1CN(C1CCC(=O)NC1=O)C2=O` (stereo partly drawn), the growth is -7.29% (active). Turning to `O=C(/C=C/c1ccccc1)c1ccc(-n2cc(CN3CCN(c4cc5c(cc4F)c(=O)c(C(=O)O)cn5C4CC4)CC3)nn2)cc1`, the growth is 99.1% (inactive).

Take `COc1ccc(C2NC3=C(CCCC3)C(C#N)(C#N)C2(C#N)C#N)cc1` (stereo not drawn): the growth is 41.3% (inactive).
